About 4,000 (1%) of roughly 390,000 compounds were called active. A call without a number means that no potency is given here. Not shown: some 4% with an inconclusive outcome. Many of the other results were omitted from the sample, so actives are more common in it than they were. Values without a mark were called inactive. Calls come from the whole dose curve; as a rule, active = well fitted inhibition curve with a large enough effect; inconclusive = small, poorly fitted or top-dose-only effect; inactive = no such curve, though single readings can be large or run the other way.
Target: Thioredoxin reductase 1, cytoplasmic (Rattus norvegicus) (UniProt O89049)
Assay: qHTS Assay for Inhibitors of Mammalian Selenoprotein Thioredoxin Reductase 1 (TrxR1): qHTS; note: nearly all actives have a fitted effect of over 65% in size
Settings: recombinant rTrxR1, NADPH fluorescence consumption, selenite substrate; series mostly up to 114 µM
Method in brief: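 Rat TrxR1 (90 nM in the dispensed reagent) was pre-reduced with 400 uM NADPH for 5 min at room temperature, then incubated with compound for 15 min. After 400 uM selenite was added, NADPH fluorescence (Ex 340/Em 450 nm) was followed for 8 min.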
Potency is the fitted concentration of half-maximal effect.

Chain of Thioredoxin reductase 1, cytoplasmic (Rattus norvegicus) (O89049 whole entry, looked up): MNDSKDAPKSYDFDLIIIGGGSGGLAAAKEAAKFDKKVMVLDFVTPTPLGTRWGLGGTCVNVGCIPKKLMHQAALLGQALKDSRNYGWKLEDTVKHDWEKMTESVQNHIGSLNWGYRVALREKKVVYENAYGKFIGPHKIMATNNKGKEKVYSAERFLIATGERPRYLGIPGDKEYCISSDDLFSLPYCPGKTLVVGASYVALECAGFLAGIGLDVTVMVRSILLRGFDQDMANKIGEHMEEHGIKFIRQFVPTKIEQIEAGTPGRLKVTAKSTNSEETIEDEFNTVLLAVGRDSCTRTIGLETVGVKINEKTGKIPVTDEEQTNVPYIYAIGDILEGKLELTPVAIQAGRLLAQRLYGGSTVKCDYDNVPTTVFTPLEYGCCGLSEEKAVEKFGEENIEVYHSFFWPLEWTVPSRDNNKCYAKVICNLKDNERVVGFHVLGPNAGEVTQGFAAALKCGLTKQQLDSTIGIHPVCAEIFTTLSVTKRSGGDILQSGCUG

| Compound | Potency | activity change, negative = inhibition |
| --- | --- | --- |
| COc1cc(OC)c(/C=C/c2ccnc3ccccc23)c(OC)c1 | inactive | – |
| O=C(Nc1ccc([N+](=O)[O-])cc1)c1cnn2c1NC(=C1CC1)C=C2C(F)F | inactive | – |
| CCCOc1ccc(C(=O)Nc2ccc3oc(-c4cccc(Cl)c4Cl)nc3c2)cc1 | inactive | – |
| COC(=O)C1=C(C)N(C)C(C)=C(C(=O)OC)C1c1cccc(Br)c1 | inactive | – |
| O=C1COc2ccc(-c3csc(-c4ccc(Cl)cc4)n3)cc2N1 | inactive | – |
| Nc1ncnc2nnsc12 | inactive | – |
| COc1ccc(Cl)cc1NC(=O)CSc1nc(-c2cccs2)cc(C(F)(F)F)n1 | inactive | – |
| CCN1CCN(c2ccc(/C=C/c3ccnc4ccccc34)cc2)CC1 | inactive | – |
| Cc1cccc(-c2nnc(SCC(=O)N3CCCc4ccccc43)o2)c1 | inactive | – |
| CCCSc1ncc(Cl)c(C(=O)Nc2c(C(=O)Nc3ccccc3)oc3ccccc23)n1 | inactive | – |
| Cn1cnc([N+](=O)[O-])c1Sc1n[nH]c(N)n1 | 12.6 µM (active) | – |
| Cc1c(Cl)cccc1NC(=O)Cn1cc(C(=O)c2cccs2)c2ccccc21 | inactive | – |
| COc1ccc(OC)c(NC(=O)CSc2nc3ccccc3nc2N2CCCCC2)c1 | inactive | – |
| COC(=O)c1nc(NC(=O)c2ccccc2)n[nH]1 | 56.2 µM (active) | – |
| CCCS(=O)(=O)C(=C1Nc2ccccc2N1)S(=O)(=O)CCC | inactive | – |
| Cc1cc(-c2ccc(C)c(S(=O)(=O)N3c4ccccc4CC3C)c2)on1 (stereo unspecified) | inactive | – |
| Cc1cc(C)cc(C(=O)NC2C(=O)N3C(C(=O)O)=C(CSc4nnc(C)s4)CSC23)c1 (stereo unspecified) | 8.91 µM (active) | – |
| Cc1cccc([C@H]2[C@@H]3C=CC[C@@H](C)[C@@H]3C(=O)N2Cc2ccccc2)c1 | inactive | – |
| COc1ccccc1C(=O)N/C(=C/c1ccco1)C(=O)Nc1ccc(C(=O)O)cc1 | inactive | – |
| CC1CN(C(=O)N2CCC(C(=O)NCc3ccco3)CC2)c2cc(Cl)ccc2O1 (stereo unspecified) | inactive | – |
| COc1ccc(N2C(=O)CS(=O)(=O)C23C(=O)N(Cc2ccc(C)cc2)c2ccccc23)cc1Cl (stereo unspecified) | inactive | – |

| Compound | Potency | activity change, negative = inhibition |
| --- | --- | --- |
| COc1ccc(CN(Cc2ccccc2)C(=O)c2ccc(O)cc2)cc1COc1ccc(NC(C)=O)cc1 | inactive | – |
| CC(CCc1ccccc1)NC(=O)c1cnc(Cl)c(Cl)c1 (stereo unspecified) | inactive | – |
| Cc1nn(-c2ccc(N3CCCCC3)nn2)c(C)c1CCC(=O)NCc1ccc(F)cc1 | inactive | – |
| CCOc1ccc(C(C)=O)cc1COC(=O)c1cnc(Cl)c(Cl)c1 | inactive | – |
| COc1ccc(S(=O)(=O)c2c(Nc3cccc(Cl)c3)sc(C(=O)c3ccccc3)c2N)cc1 | inactive | – |
| Brc1nc2ncnc(NCc3ccco3)c2[nH]1 | – | 24.3% [at 0.0914 µM] |
| C=CCSc1nnc(N2C(=O)C(O)=C(C(=O)c3ccco3)C2c2ccc(F)cc2)s1 (stereo unspecified) | 28.2 µM (active) | – |
| CCOC(=O)Nc1ccc(S(=O)(=O)N(C)C(C)C)cc1 | inactive | – |
| CCc1ccc2oc(-c3ccc(C)c(NC(=O)/C=C/c4ccco4)c3)nc2c1 | inactive | – |
| O=C(CSc1ccc(-c2ccco2)nn1)Nc1cccc(F)c1 | 25.1 µM (active) | – |
| CCn1c(C)c(C)c2cc(C(=O)NCCc3cc(OC)ccc3OC)ccc21 | inactive | – |
| COC1=CC(=O)OC(c2ccc(OC)cc2)C1 (stereo unspecified) | inactive | – |
| O=C1Oc2ccccc2C(=O)/C1=C/c1ccccc1O | 11.2 µM (active) | – |
| Cc1ccc(C(=O)CC2(O)C(=O)N(CCc3ccccc3)c3ccc(Br)cc32)cc1 (stereo unspecified) | inactive | – |
| CC(C)C[C@H](NC(=O)[C@H](O)[C@H](N)Cc1ccccc1)C(=O)O | inactive | – |
| N#C/C(=C/c1ccc(N2CCOCC2)o1)C(=O)N1CCOCC1 | 50.1 µM (active) | – |
| COc1ccccc1-c1noc(CSc2nnc(-c3ccccc3)n2-c2ccc(C)c(C)c2)n1 | inactive | – |
| Cc1ccc(C(=O)COC(=O)C(Cc2c[nH]c3ccccc23)NC(=O)c2ccc(Br)cc2)cc1 (stereo unspecified) | inactive | – |
| CCOC(=O)c1c(NC(=O)c2ccc(S(=O)(=O)N(CC)CC)cc2)sc2c1CCCCC2 | inactive | – |
| Cc1ccc(-c2nc(CS(=O)CC(=O)N3CCN(c4ncccn4)CC3)c(C)o2)cc1 (stereo unspecified) | 10 µM (active) | – |
| CCOC(=O)c1c(C)oc2nc(C)nc(Nc3ccc(CC)cc3)c12 | inactive | – |

| Compound | Potency | activity change, negative = inhibition |
| --- | --- | --- |
| COC(=O)c1ccc(NC(=O)CCc2c(C)nn(-c3ccc(N4CCCC4)nn3)c2C)cc1 | inactive | – |
| Cc1cc(C)nc(NC(=O)Nc2ccccc2C(F)(F)F)n1 | inactive | – |
| NC1CCN(O)C1=O (stereo unspecified) | inactive | – |
| CC(C)(C(=O)NO)c1ccccc1 | inactive | – |
| CCCCOC(=O)CNc1nnc(SCC(=O)OCC)[nH]c1=O | 11.2 µM (active) | – |
| CSc1nnc(NC(=O)c2nc(S(=O)(=O)Cc3ccc(C)cc3)ncc2Cl)s1 | 15.8 µM (active) | – |
| Cc1cccc(C(=O)Nc2ccc(S(=O)(=O)N3CCCCC3c3cccnc3)cc2)c1 (stereo unspecified) | inactive | – |
| CCn1c(SCC(=O)NCc2ccco2)nnc1-c1ccc(N)cc1 | inactive | – |
| C=COC(=O)N1CCN(/[N+]([O-])=N/Oc2ccc([N+](=O)[O-])cc2[N+](=O)[O-])CC1 | 10 µM (active) | – |
| O=C(NCCCN1CCN(c2cccc(Cl)c2)CC1)c1nnc(Cc2ccc(F)cc2Cl)o1 | inactive | – |
| O=C(CSc1ccc(-c2ccco2)nn1)NCc1ccc2c(c1)OCO2 | inactive | – |
| CC(C)(C)OC(=O)N1CCC(c2c(C(=O)NCCc3ccsc3)cnn2-c2ccc(F)cc2F)CC1 | inactive | – |
| COc1ccc(CN2CCNC(=O)C2CC(=O)N(C)Cc2ccccn2)cc1OC (stereo unspecified) | inactive | – |
| O=C(Cn1cc(SCc2cccc(Cl)c2)c2ccccc21)N1CCCCC1 | inactive | – |
| Cc1ccc(NC(=O)Cn2nnc3sc4c(c3c2=O)CCC(C)C4)cc1 (stereo unspecified) | inactive | – |
| C=CCn1c(=S)[nH]c2scc(-c3ccco3)c2c1=O | 39.8 µM (active) | – |
| COc1ccc(-c2cc(C(F)(F)F)nc(SCC(=O)N(C)Cc3ccccc3)n2)cc1OC | inactive | – |
| NC(=O)CSc1oc(-c2cccs2)nc1S(=O)(=O)c1ccccc1 | inactive | – |
| CCc1nn(CC(=O)Nc2cc(C)cc(C)c2)c(=O)c2cc3sccc3n12 | inactive | – |

— PubChem BioAssay AID588453 (National Center for Advancing Translational Sciences (NCATS), 2011)
